# Source: the supplement of paper PMC10515830
# Structures can show the parent of a compound that is named as a salt.
# How the values were obtained:
# Settings in all cases: 10 µM; exposure time 6 h
# [1] = test system: Danio rerio larvae (5 dpf); experiment: difference in excitability vs DMSO (percentage points); higher = more excitable than DMSO
# Procedure, shortened: (§1)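 In 96-well plates, 48 wild-type zebrafish larvae aged 5 dpf per compound received 100 µL egg water with library compound at 10 µM final for 6 h. Three hours into this, a 3-h programme of moving lines and 100 ms, 400Hz tones ran at 28.5 ℃ while plates were photographed every 6 s. Z-LaP Tracker scored the behaviours, and each is given as the compound mean minus the vehicle control mean in percentage points.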
# [2] = test system: Danio rerio larvae (5 dpf); experiment: difference in startle response vs DMSO (percentage points); higher = stronger startle than DMSO
# Procedure, shortened: as §1
# [3] = test system: Danio rerio larvae (5 dpf); experiment: difference in activity during first hour vs DMSO (percentage points); higher = more activity than DMSO
# Procedure, shortened: as §1
# [4] = test system: Danio rerio larvae (5 dpf); experiment: difference in habituation to acoustic stimuli vs DMSO (percentage points); higher = more habituation than DMSO
# Procedure, shortened: as §1
# [5] = test system: Danio rerio larvae (5 dpf); experiment: difference in combined optomotor response to red, green and blue moving lines vs DMSO (percentage points); higher = stronger optomotor response than DMSO
# Procedure, shortened: as §1
compound,measurement,setting,value
CO/N=C(\C(=O)N[C@@H]1C(=O)N2C(C(=O)O)=C(COC(N)=O)CS[C@H]12)c1ccco1 [Cefuroxime (sodium salt)],difference in excitability,[1],21.1
same,difference in startle response,[2],5.54
same,difference in activity during first hour,[3],-6.92
same,difference in habituation to acoustic stimuli,[4],2.43
same,difference,[5],10.9
CC(C)(C)C(O)/C=C/c1ccc2c(c1)OCO2 (stereo not given) [Stiripentol],difference in excitability,[1],-5.22
same,difference in startle response,[2],0.0472
same,difference in activity during first hour,[3],3.85
same,difference in habituation to acoustic stimuli,[4],-4.89
same,difference,[5],7.37
COCC(=O)Nc1c(I)c(C(=O)NCC(O)CO)c(I)c(C(=O)N(C)CC(O)CO)c1I (stereo not given) [Iopromide],difference in excitability,[1],3
same,difference in startle response,[2],-1.37
same,difference in activity during first hour,[3],11.3
same,difference in habituation to acoustic stimuli,[4],1.33
same,difference,[5],5.16
CNC(=O)c1ccccc1Sc1ccc2c(/C=C/c3ccccn3)n[nH]c2c1 [Axitinib],difference in excitability,[1],4.07
same,difference in startle response,[2],1.36
same,difference in activity during first hour,[3],-1.06
same,difference in habituation to acoustic stimuli,[4],-0.505
same,difference,[5],6.84
Clc1ccc(C(Cn2ccnc2)OCc2csc3c(Cl)cccc23)c(Cl)c1 (stereo not given) [Sertaconazole (nitrate)],difference in excitability,[1],4.31
same,difference in startle response,[2],-8.13
same,difference in activity during first hour,[3],-18.2
same,difference in habituation to acoustic stimuli,[4],-10
same,difference,[5],-11.3
O=C1c2c(O)ccc(O)c2C(=O)c2c(NCCNCCO)ccc(NCCNCCO)c21 [Mitoxantrone (hydrochloride)],difference in excitability,[1],8.92
same,difference in startle response,[2],-11.2
same,difference in activity during first hour,[3],-16.2
same,difference in habituation to acoustic stimuli,[4],-16
same,difference,[5],-15.4
COc1cc(CNC(=O)CCCC/C=C/C(C)C)ccc1O [Capsaicin],difference in excitability,[1],12.5
same,difference in startle response,[2],8.06
same,difference in activity during first hour,[3],-6.37
same,difference in habituation to acoustic stimuli,[4],-0.624
same,difference,[5],5.27
O=c1[nH]cc(F)c(=O)[nH]1 [5-Fluorouracil],difference in excitability,[1],4.49
same,difference in startle response,[2],-1.7
same,difference in activity during first hour,[3],-1.12
same,difference in habituation to acoustic stimuli,[4],0.939
same,difference,[5],0.269
Cc1ccc(Sc2ccccc2N2CCNCC2)c(C)c1 [Vortioxetine (hydrobromide)],difference in excitability,[1],-0.102
same,difference in startle response,[2],7.18
same,difference in activity during first hour,[3],-8.07
same,difference in habituation to acoustic stimuli,[4],-14.1
same,difference,[5],-11.4
COc1c(N2C[C@@H]3CCCN[C@@H]3C2)c(F)cc2c(=O)c(C(=O)O)cn(C3CC3)c12 [Moxifloxacin (hydrochloride)],difference in excitability,[1],22.9
same,difference in startle response,[2],4.54
same,difference in activity during first hour,[3],5.78
same,difference in habituation to acoustic stimuli,[4],3.51
same,difference,[5],3.81
CCN1CCN(C(=O)N[C@@H](C(=O)N[C@@H]2C(=O)N3[C@@H]2SC(C)(C)[C@@H]3C(=O)O)c2ccccc2)C(=O)C1=O [Piperacillin (sodium salt)],difference in excitability,[1],2.92
same,difference in startle response,[2],2.6
same,difference in activity during first hour,[3],14.2
same,difference in habituation to acoustic stimuli,[4],-3.02
same,difference,[5],5.57
CC(C)(O)c1ccccc1CC[C@@H](SCC1(CC(=O)O)CC1)c1cccc(/C=C/c2ccc3ccc(Cl)cc3n2)c1 [Montelukast (sodium salt)],difference in excitability,[1],10.4
same,difference in startle response,[2],2.54
same,difference in activity during first hour,[3],-3.93
same,difference in habituation to acoustic stimuli,[4],1.58
same,difference,[5],3.42
Cc1ncc([N+](=O)[O-])n1CCO [Metronidazole],difference in excitability,[1],5.42
same,difference in startle response,[2],1.25
same,difference in activity during first hour,[3],-3.64
same,difference in habituation to acoustic stimuli,[4],-2.4
same,difference,[5],7.32
CCN1CC(CCN2CCOCC2)C(c2ccccc2)(c2ccccc2)C1=O (stereo not given) [Doxapram (hydrochloride hydrate)],difference in excitability,[1],1.64
same,difference in startle response,[2],-4.79
same,difference in activity during first hour,[3],16.8
same,difference in habituation to acoustic stimuli,[4],-5.51
same,difference,[5],1.89
C[N+]1(C)[C@@H]2C[C@@H](OC(=O)C(O)(c3cccs3)c3cccs3)C[C@H]1[C@@H]1O[C@@H]12 [Tiotropium (bromide)],difference in excitability,[1],-0.664
same,difference in startle response,[2],-4.87
same,difference in activity during first hour,[3],-7.11
same,difference in habituation to acoustic stimuli,[4],-4.6
same,difference,[5],-6.76
OCCN1C[C@H](O)[C@@H](O)[C@H](O)[C@H]1CO [Miglitol],difference in excitability,[1],8.03
same,difference in startle response,[2],3.24
same,difference in activity during first hour,[3],-0.913
same,difference in habituation to acoustic stimuli,[4],-2.04
same,difference,[5],8.24
C[C@@H](CN1CC(=O)NC(=O)C1)N1CC(=O)NC(=O)C1 [Dexrazoxane],difference in excitability,[1],5.16
same,difference in startle response,[2],0.825
same,difference in activity during first hour,[3],-0.0194
same,difference in habituation to acoustic stimuli,[4],3.65
same,difference,[5],4.12
CC(=O)O[C@]1(C(C)=O)CC[C@H]2[C@@H]3C[C@H](C)C4=CC(=O)CC[C@]4(C)[C@H]3CC[C@@]21C [Medroxyprogesterone 17-acetate],difference in excitability,[1],9.28
same,difference in startle response,[2],-1.88
same,difference in activity during first hour,[3],-1.67
same,difference in habituation to acoustic stimuli,[4],-11.4
same,difference,[5],-9.37
Cc1cn([C@H]2C=C[C@@H](CO)O2)c(=O)[nH]c1=O [Stavudine],difference in excitability,[1],7.17
same,difference in startle response,[2],-2.71
same,difference in activity during first hour,[3],-1.82
same,difference in habituation to acoustic stimuli,[4],5.47
same,difference,[5],4.85
Nc1nnc(-c2cccc(Cl)c2Cl)c(N)n1 [Lamotrigine],difference in excitability,[1],4.96
same,difference in startle response,[2],-1.15
same,difference in activity during first hour,[3],-6.88
same,difference in habituation to acoustic stimuli,[4],4.75
same,difference,[5],8.87
COc1cc2nccc(Oc3ccc(NC(=O)NC4CC4)c(Cl)c3)c2cc1C(N)=O [Lenvatinib],difference in excitability,[1],13.6
same,difference in startle response,[2],6.75
same,difference in activity during first hour,[3],-8.05
same,difference in habituation to acoustic stimuli,[4],1.57
same,difference,[5],10.3
Cc1ccc(-c2cc(C(F)(F)F)nn2-c2ccc(S(N)(=O)=O)cc2)cc1 [Celecoxib],difference in excitability,[1],6.16
same,difference in startle response,[2],-9.06
same,difference in activity during first hour,[3],2.67
same,difference in habituation to acoustic stimuli,[4],-10.4
same,difference,[5],-6.28
CC[C@H]1OC(=O)[C@H](C)[C@@H](O[C@H]2C[C@@](C)(OC)[C@@H](O)[C@H](C)O2)[C@H](C)[C@@H](O[C@@H]2O[C@H](C)C[C@H](N(C)C)[C@H]2O)[C@](C)(O)C[C@@H](C)C(=O)[C@H](C)[C@@H](O)[C@]1(C)O [Erythromycin],difference in excitability,[1],4.99
same,difference in startle response,[2],-6.73
same,difference in activity during first hour,[3],13.1
same,difference in habituation to acoustic stimuli,[4],-0.584
same,difference,[5],9.53
N=C(N)NCCC[C@@H](NC(=O)[C@@H]1CCCN1C(=O)[C@@H]1CSSCCC(=O)N[C@@H](Cc2ccc(O)cc2)C(=O)N[C@@H](Cc2ccccc2)C(=O)N[C@@H](CCC(N)=O)C(=O)N[C@@H](CC(N)=O)C(=O)N1)C(=O)NCC(N)=O [Desmopressin (trifluoroacetate salt)],difference in excitability,[1],0.805
same,difference in startle response,[2],-0.652
same,difference in activity during first hour,[3],28.8
same,difference in habituation to acoustic stimuli,[4],-4.29
same,difference,[5],5.42
